Results taken from PubChem BioAssay AID504332 (National Center for Advancing Translational Sciences (NCATS), 2011).
In all, about 350,000 compounds went through this assay and about 31,000 (8.9%) were called active. Roughly 15% stayed inconclusive and do not appear here. The call rests on the fitted dose curve; in most records, active means well fitted inhibition curve with a large enough effect; inconclusive means small, poorly fitted or top-dose-only effect; inactive means no such curve, though single readings can be large or run the other way. For the sample, actives were picked, then their nearest neighbours and some compounds at random.

Molecular target: Histone-lysine N-methyltransferase EHMT2 (Homo sapiens) (UniProt Q96KQ7)
Test: qHTS Assay for Inhibitors of Histone Lysine Methyltransferase G9a; further: nearly all actives have a fitted effect of over 75% in size
Conditions: G9a H3K9 monomethylation, AlphaScreen, 2 h; series mostly up to 59 µM; activity, negative = inhibition: at the top concentration
Method in brief: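 Using a bead-based AlphaScreen, monomethylated H3K9 product from 2 h room-temperature reactions (G9a 20 nM, peptide 500 nM, SAM 20 uM) was detected with 0.5 ug/mL rabbit anti-H3K9me1 antibody.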
On the % scale 0 is the no-effect control and ±100 the full control effect; potency means the concentration at half of the fitted maximal effect.

Chain of Histone-lysine N-methyltransferase EHMT2 (Homo sapiens) (Q96KQ7 913-1193 limits assumed): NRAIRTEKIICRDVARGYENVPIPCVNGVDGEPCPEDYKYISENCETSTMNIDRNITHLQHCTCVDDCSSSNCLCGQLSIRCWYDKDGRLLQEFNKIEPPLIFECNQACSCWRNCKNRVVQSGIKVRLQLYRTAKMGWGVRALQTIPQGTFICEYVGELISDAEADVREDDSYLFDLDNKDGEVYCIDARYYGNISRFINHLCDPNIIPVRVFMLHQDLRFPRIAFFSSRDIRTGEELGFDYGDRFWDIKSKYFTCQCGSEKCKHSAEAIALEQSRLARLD

activity, negative = inhibition, inactive:
COc1ccc(CNc2nc(-c3ccc(Cl)cc3)nn2S(=O)(=O)c2ccc(C)cc2)cc1 8.34%, CCc1ccc(NC(=O)CCNS(=O)(=O)c2cccs2)cc1 23.6% [at 102 µM], COc1ccc(CCNC(=O)CSc2nnc(CNC(=O)c3cccs3)o2)cc1OC 30% [at 12.7 µM], CC1CCN(C2=NC(=O)/C(=C/c3ccc(O)cc3)S2)CC1 0.648% [at 102 µM], O=C(NCc1ccccc1)C(c1ccco1)N(C(=O)c1csnn1)c1ccccc1F (stereo unspecified) 1.04% [at 102 µM], C=C(C)C1CC=C(C)/C(=N/NC(=O)CCCNc2cccc(C)c2)C1 (stereo unspecified) -9.82% [at 102 µM], CCOC(=O)c1ccc(NC(=O)C2CCN(S(=O)(=O)c3ccc4c(c3)CCCC(=O)N4)CC2)cc1 -28.9%, C=CCn1c(SCC(=O)NCCCO)nc2sc3c(c2c1=O)CCC3 29.7% [at 102 µM], COc1ccc(C(=O)NC(=S)NNC(=O)CCc2ccccc2)cc1 28.9% [at 0.0925 µM], Cc1ccc(S(=O)(=O)N(Cc2cccc([N+](=O)[O-])c2)C(=O)N2CCN(C)CC2)cc1 6.51% [at 2.33 µM], COc1ccc(-n2ccn(CC(=O)Nc3ccc(C)c(C)c3)c(=O)c2=O)cc1OC -34.1%, CCOc1ccc(C(=O)Nc2ccc3nc4c(c(Nc5ccccc5OC)c3c2)CCCC4)cc1 -44%, CC(CC(=O)N1CCN(c2ccccc2)CC1)c1ccccc1 (stereo unspecified) 19.1%, COc1ccc(-c2nc3scc(CCNS(=O)(=O)c4cc(F)ccc4OC)n3n2)cc1OC 7.7%, Cn1c(N)c(C(=O)COC(=O)/C=C/c2cccc(C(F)(F)F)c2)c(=O)n(C)c1=O 28.8% [at 2.33 µM], O=C1c2ccccc2C(=O)N1CCC#Cc1ccc2cc(C3(O)CCCCC3)oc(=O)c2c1 1.05% [at 0.501 µM], C=CCN(C(=O)Nc1ccc2c(c1)nc(C)n2C)c1ccccc1 10.6% [at 12.7 µM], COc1cccc(CNC(=O)CCCC(=O)Nc2cccc([N+](=O)[O-])c2)c1 26.3% [at 102 µM], COc1ccccc1CNC(=O)C(=O)NCC(c1ccco1)S(=O)(=O)c1ccc(F)cc1 (stereo unspecified) -4.12%, CC(=O)Nc1nc(C)c(-c2csc(Nc3ccc(S(N)(=O)=O)cc3)n2)s1 -39% [at 102 µM], CCc1ccc(S(=O)(=O)c2nnn3c2nc(NCc2ccccc2OC)c2cc(Cl)ccc23)cc1 -2.21%, Cc1ccc(C(=O)/C=C/c2c(C)nn(-c3ccccc3)c2Cl)cc1 -24.2%, CCCCCOC(=O)c1ccc(N2C(=O)C3C4C=CC(C4)C3C2=O)cc1 (stereo unspecified) 11.8% [at 102 µM], COc1cccc(CNC(=O)C(=O)NCCC2CCCCN2S(=O)(=O)c2ccc(C)cc2)c1 (stereo unspecified) 0.971% [at 0.501 µM], CCCCn1c(=S)[nH]c2ncccc2c1=O 17.8% [at 2.33 µM], CCOC(=O)c1sc(NC(=O)COc2ncnc3ccccc23)c(C(=O)OCC)c1C -4.04%, Cc1cccc(C)c1Nc1nnc(SCC(=O)Nc2sccc2C#N)s1 -7.51%, CCOC(=O)c1c(NC(=O)CSc2nnc(C)c(=O)[nH]2)sc2c1CCC2 -30.7%, Cn1c(=O)c2c(SCC(=O)N3CCc4ccccc43)nc(-c3ccc(Cl)cc3)nc2n(C)c1=O 0.591%, CCOc1ccc2nc(Nc3nc4ccc(NC(C)=O)cc4s3)sc2c1 -13.6%, C=CCn1c(=O)c(C(=O)NCc2ccc3c(c2)OCO3)c(O)c2ccccc21 71.8% [at 102 µM], COc1ccc(CSc2nnnn2-c2ccc(C(=O)O)cc2)cc1 17.8% [at 102 µM], COc1cc(OC)c(C(=O)NC2CCCCCC2)cc1OC 13.1% [at 12.7 µM], COc1cc(C(=O)Nc2cc(C(F)(F)F)ccc2-n2cncn2)cc(OC)c1OC 1.32% [at 102 µM], Cc1ccc(CCNC(=O)c2ccc(CNS(=O)(=O)c3ccc(C)cc3)cc2)cc1 -2.1%, CCCc1ccc(OCC(O)CN2CCN(C(=O)OCC)CC2)cc1 (stereo unspecified) 15.7% [at 102 µM], CN(Cc1ccccc1)C(=O)COc1ccccc1 -14%, CC(C)(CCl)C(=O)Nc1ccc(Sc2ccc(F)cc2)cc1 -58.2% [at 2.33 µM], COc1ccccc1-c1sc2ccccc2c1-c1ccc(Br)nc1 -0.161% [at 0.501 µM], CC(C)NC(=O)NC(=O)CSc1nnc(-c2ccccc2F)n1N 12.1% [at 102 µM], COc1cccc(NC(=O)CN(C)CC(=O)c2c(N)n(Cc3ccccc3)c(=O)n(C)c2=O)c1 -2.39% [at 2.33 µM], COc1ccc(C)cc1NC(=O)CSc1ccc(Cl)cc1 68%, CCOc1ccc(-c2cc3nc(C4CCN(C(=O)OC(C)(C)C)CC4)c(C(=O)Nc4ccc(C(=O)OC)cc4)cn3n2)cc1 -20.7%, O=C(COc1ccc(/C=N/NS(=O)(=O)c2ccccc2)cc1)NCCc1ccccc1 -4.68% [at 2.33 µM], COCCN(C(=O)CSCc1ccc(C)cc1)c1c(N)n(CC(C)C)c(=O)[nH]c1=O 19% [at 12.7 µM], CCNC(=O)N1CCN(S(=O)(=O)c2ccc3c(c2)OCCCO3)CC1 -26.7% [at 2.33 µM], S=C(NCc1ccc(Cl)cc1)NC1CCCCC1 8.97%, COc1ccc(-c2sc3ccc(OC)cc3c2C#Cc2ccccn2)cc1 -2.78% [at 0.501 µM], Cc1cc2nc(-c3ccc(NC(=O)c4cc5ccccc5o4)cc3)oc2cc1C -32.2%

Potency, active:
CCOc1ccc(C(=O)CCN2CCOCC2)cc1 39.8 µM, Brc1ccccc1CN1CCC(Cc2ccccc2)CC1 44.7 µM, COC(=O)c1c(NC(=O)COc2ccc(Cl)cc2Cl)sc2c1CC(C)(C)NC2(C)C 31.6 µM, O=C(O)CN1c2cccc3cccc(c23)S1(=O)=O 44.7 µM, Cc1cc(C)c2c3c(sc2n1)C(c1ccccc1)C(C#N)=C(N)O3 (stereo unspecified) 14.1 µM, COc1ccc2oc(C(=O)OCC(=O)N(CC(C)C)c3c(N)n(Cc4ccccc4)c(=O)[nH]c3=O)c(C)c2c1 39.8 µM, O=[N+]([O-])c1ccc(N2CCN(c3ccc(O)cc3)CC2)c(Cl)c1 3.16 µM, CCOC(=O)c1c(-c2ccc(C)cc2)csc1/N=C(\C)C1=C(O)c2ccccc2C1=O 28.2 µM, Cc1ccc(NCc2n[nH]c(=S)n2-c2ccccc2)cc1Cl 22.4 µM, O=S(=O)(Nc1ccc2nc(N3CCOCC3)sc2c1)c1ccccc1 50.1 µM, C/C(=N/Nc1nc(-c2ccccc2)c(CC(=O)O)s1)c1ccccc1 1.78 µM, O=C(O)CC/C(=C\c1cc2c(cc1Br)OCO2)c1nc2ccccc2s1 35.5 µM
